Data published in PubChem BioAssay (Tox21).
Where “and” joins values, the source holds several entries; their conditions need not be identical. Equal entries are not always repeated. Results filed as inconclusive are left out. A structure can be active in one record and inactive in another. Calls of active or inactive are those of the source. Unless noted, calls follow the shape of the dose curve; as a rule, active = well fitted curve in the direction sought with a large enough effect in the repeat runs; inconclusive = weak or mixed curves; inactive = no such curve, though single readings can be large; an effect the other way counts as inactive or inconclusive.

Legend:
[1] = biological target: Luciferin 4-monooxygenase (Photinus pyralis) (UniProt P08659); assay: qHTS assay to identify small molecule inhibitors of firefly luciferase (AID 1224835); also: nearly all actives have a fitted effect of over 25% in size; also: potency is read from the fitted curve at half-maximal effect
Sequence of Luciferin 4-monooxygenase (Photinus pyralis) (P08659 whole entry, looked up): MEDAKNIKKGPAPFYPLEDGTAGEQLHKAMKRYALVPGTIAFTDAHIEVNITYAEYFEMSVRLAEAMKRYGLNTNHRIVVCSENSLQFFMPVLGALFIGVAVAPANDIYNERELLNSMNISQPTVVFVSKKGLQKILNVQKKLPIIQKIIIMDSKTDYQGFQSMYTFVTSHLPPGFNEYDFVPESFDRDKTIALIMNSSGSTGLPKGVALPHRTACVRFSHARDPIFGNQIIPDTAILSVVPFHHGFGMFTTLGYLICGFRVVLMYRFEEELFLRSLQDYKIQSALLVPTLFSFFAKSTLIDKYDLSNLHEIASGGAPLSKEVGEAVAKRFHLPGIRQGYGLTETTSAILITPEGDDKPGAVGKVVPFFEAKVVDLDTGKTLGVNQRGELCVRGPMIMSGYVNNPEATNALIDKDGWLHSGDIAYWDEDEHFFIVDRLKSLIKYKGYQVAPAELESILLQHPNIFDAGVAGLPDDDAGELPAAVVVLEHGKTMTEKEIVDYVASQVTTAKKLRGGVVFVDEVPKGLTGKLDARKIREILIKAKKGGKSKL
Outline: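 Biochemical qHTS: compounds run as interplate titrations against purified firefly enzyme, with D-luciferin and ATP each at its KM concentration. Light output recorded by CCD imaging.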

[2] = qHTS assay to identify small molecule agonists of the constitutive androstane receptor (CAR) signaling pathway - cell viability counter screen (AID 1224836); also: nearly all actives have a fitted effect of over 45% in size; also: potency is read from the fitted curve at half-maximal effect
Outline: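 23 h treatment, 37 C, 5% CO2. Cell line: HepG2 stably expressing hCAR with a CYP2B6-2.2kb construct. Co-treatment: PK11195, 0.75 uM final. Read-out: CellTiter-Fluor fluorescence intensity.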

[3] = qHTS assay to identify small molecule antagonists of the constitutive androstane receptor (CAR) signaling pathway - cell viability counter screen (AID 1224837); also: nearly all actives have a fitted effect of over 45% in size; also: potency is read from the fitted curve at half-maximal effect
Outline: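 Using CellTiter-Fluor, viability is scored in HepG2 cells stably carrying hCAR and a 2.2kb CYP2B6 reporter after 23 hr compound exposure across 15 concentrations, with CITCO present at 50 nM.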

[4] = biological target: Nuclear receptor subfamily 1 group I member 3 (Homo sapiens) (UniProt Q14994); assay: qHTS assay to identify small molecule antagonists of the constitutive androstane receptor (CAR) signaling pathway (AID 1224838);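 also: HepG2 cells stably expressing hCAR with CYP2B6 luciferase reporter stimulated by CITCO; nearly all actives have a fitted effect of over 40% in size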; also: potency is read from the fitted curve at half-maximal effect
Sequence of Nuclear receptor subfamily 1 group I member 3 (Homo sapiens) (Q14994 whole entry, looked up): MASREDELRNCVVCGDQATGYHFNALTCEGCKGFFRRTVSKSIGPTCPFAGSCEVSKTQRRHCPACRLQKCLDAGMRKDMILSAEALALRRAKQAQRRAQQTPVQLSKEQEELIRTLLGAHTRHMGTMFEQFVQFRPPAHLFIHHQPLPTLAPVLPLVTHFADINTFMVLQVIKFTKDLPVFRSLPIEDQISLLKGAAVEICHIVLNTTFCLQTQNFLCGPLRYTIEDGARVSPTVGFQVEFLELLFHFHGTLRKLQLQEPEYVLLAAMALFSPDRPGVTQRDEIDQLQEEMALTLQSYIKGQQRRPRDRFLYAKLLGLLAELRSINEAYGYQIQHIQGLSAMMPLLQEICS
Outline: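 Reporter luminescence was quantified after 24 h exposure of hCAR/CYP2B6-2.2kb double-stable HepG2 cells to compounds at 15 concentrations in the presence of 50 nM CITCO final.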

[5] = biological target: Nuclear receptor subfamily 1 group I member 3 (Homo sapiens) (UniProt Q14994); assay: qHTS assay to identify small molecule agonists of the constitutive androstane receptor (CAR) signaling pathway (AID 1224839); also: nearly all actives have a fitted effect of over 15% in size; also: potency is read from the fitted curve at half-maximal effect;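 as to activation: HepG2 cells stably carrying human CAR and a CYP2B6 luciferase reporter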
Outline: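 Compounds tested at 15 concentrations on HepG2 cells stably harbouring hCAR and CYP2B6-2.2kb reporter constructs, co-treated with PK11195 (0.75 uM final), 24 h at 37 C; luminescent reporter signal quantified.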

[6] = qHTS assay to identify small molecule antagonists of the estrogen related receptor signaling pathway with the pleiotropic PPARgamma coactivator (PGC) from Tox21 10K library - cell viability counter screen (AID 1224840; active = well fitted cell-killing curve with a large enough effect in the repeat runs, not every such curve was filed as active; also: nearly all actives have a fitted effect of over 40% in size; also: potency is read from the fitted curve at half-maximal effect)
Outline: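 Here the PGC/ERR cells serve as a cytotoxicity control: they are exposed to compounds for 17.5 hours at 37 C, and live-cell signal is quantified using CellTiter-Fluor fluorescence.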

[7] = qHTS assay to identify small molecule antagonists of the estrogen related receptor signaling pathway with the pleiotropic PPARgamma coactivator (PGC) from Tox21 10K library (AID 1224841; call rule not given here; also: actives are mostly falling curves and most rising ones were filed inactive; nearly all actives have a fitted effect of over 50% in size; also: potency is read from the fitted curve at half-maximal effect)
Outline: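 Each well held 2,000 PGC/ERR cells, pre-incubated six hours (37 C, 5% CO2). Test substances in DMSO were added by pin tool and left for 18 h at 37 C before luciferase detection by One-Glo.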

[8] = qHTS assay to identify small molecule agonists of the estrogen related receptor signaling pathway with the pleiotropic PPARgamma coactivator (PGC) from Tox21 10K library (AID 1224842); also: nearly all actives have a fitted effect of over 15% in size; also: potency is read from the fitted curve at half-maximal effect
Outline: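 PGC/ERR reporter cell line, 2,000 cells per well, incubated 6 h at 37 C before 23 nL compound in DMSO was added. After 18 h at 37 C, One-Glo luminescence read following 30 min at room temperature.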

[9] = biological target: Thyrotropin receptor (Homo sapiens) (UniProt P16473); assay: qHTS assay to identify small molecule agonists of the thyroid stimulating hormone receptor (TSHR) signaling pathway (AID 1224843; calls by dose curve; also: nearly all actives have a fitted effect of over 45% in size)
Sequence of Thyrotropin receptor (Homo sapiens) (P16473 whole entry, looked up): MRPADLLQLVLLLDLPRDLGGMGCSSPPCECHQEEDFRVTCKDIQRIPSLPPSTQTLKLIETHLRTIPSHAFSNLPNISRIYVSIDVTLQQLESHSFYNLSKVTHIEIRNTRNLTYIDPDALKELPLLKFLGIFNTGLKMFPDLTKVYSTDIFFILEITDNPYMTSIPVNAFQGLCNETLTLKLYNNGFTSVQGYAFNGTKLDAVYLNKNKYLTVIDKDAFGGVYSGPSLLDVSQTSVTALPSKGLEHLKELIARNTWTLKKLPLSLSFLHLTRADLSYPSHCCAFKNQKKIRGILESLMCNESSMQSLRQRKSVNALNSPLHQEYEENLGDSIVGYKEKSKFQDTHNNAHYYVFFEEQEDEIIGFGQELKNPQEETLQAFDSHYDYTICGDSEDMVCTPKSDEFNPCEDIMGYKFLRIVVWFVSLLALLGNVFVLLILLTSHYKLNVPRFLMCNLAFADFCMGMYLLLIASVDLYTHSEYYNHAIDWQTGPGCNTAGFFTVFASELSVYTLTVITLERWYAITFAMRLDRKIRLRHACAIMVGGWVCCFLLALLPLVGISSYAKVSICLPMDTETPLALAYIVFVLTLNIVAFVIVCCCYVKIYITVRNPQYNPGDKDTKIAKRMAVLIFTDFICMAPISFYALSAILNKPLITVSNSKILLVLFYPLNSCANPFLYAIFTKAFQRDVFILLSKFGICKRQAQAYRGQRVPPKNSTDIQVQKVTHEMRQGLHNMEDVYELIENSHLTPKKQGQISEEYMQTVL
Outline: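 Steps: seed 800 TSHR-HEK293 cells per well; add test compound and hold 30 min at ambient temperature; dispense cAMP-d2 then anti-cAMP cryptate; incubate 1 h at ambient; measure fluorescence intensity.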

[10] = qHTS assay to identify small molecule agonists of the hypoxia (HIF-1) signaling pathway - cell viability counter screen (AID 1224844; calls by dose curve; also: nearly all actives have a fitted effect of over 50% in size; also: potency is read from the fitted curve at half-maximal effect)
Outline: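 Multiplexed with the HRE beta-lactamase assay, this viability read used CellTiter-Glo luminescence (30 min, RT) on HRE-bla ME-180 cells treated 17 hrs with compounds in 0.5% dialyzed FBS medium.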

[11] = qHTS assay to identify small molecule agonists of H2AX (AID 1224845; active = well fitted activation curve with a large enough effect in the signal ratio in the repeat runs, not every such curve was filed as active; the % refers to the signal ratio; also: potency is read from the fitted curve at half-maximal effect)
Outline: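 Wild-type CHO-K1 cells, plated overnight, exposed 3hr at 37C to 15 concentrations (0.76% DMSO final). Lysed, then HTRF anti-pH2AX (S139) cryptate and anti-H2AX-d2 antibodies, 24 hr room temperature; 665/620 nm emission read.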

[12] = qHTS assay to identify small molecule agonists of the hypoxia (HIF-1) signaling pathway (AID 1224846; active = well fitted activation curve with a large enough effect in the signal ratio in the repeat runs, not every such curve was filed as active; the % refers to the signal ratio)
Outline: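 Hypoxia-pathway activation was scored as increased beta-lactamase from an HRE-controlled reporter in ME-180 cells; plated at 2,000 cells per well with 0.5% dialyzed FBS, they were exposed 17 hrs to compounds and then given CCF4-AM.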

[13] = qHTS assay to identify small molecule agonists of H2AX - cell viability counter screen (AID 1224847; calls by dose curve; also: nearly all actives have a fitted effect of over 30% in size; also: potency is read from the fitted curve at half-maximal effect)
Outline: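 Compounds tested at 15 concentrations were incubated 3 hr at 37C with wild-type CHO-K1 cells; cellular ATP-based luminescence (CellTiter-Glo) indicated viability.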

[14] = qHTS assay to identify small molecule antagonists of the estrogen related receptor (ERR) signaling pathway from Tox21 library (AID 1224848); also: nearly all actives have a fitted effect of over 50% in size; also: potency is read from the fitted curve at half-maximal effect
Outline: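 Luminescent reporter read-out (ONE-Glo) from NTP's ERR cell line after 18 h treatment at 37 C with DMSO-dissolved Tox21 compounds; cells pre-plated 6 h beforehand at 2,000 per well.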

[15] = qHTS assay to identify small molecule agonists of the estrogen related receptor (ERR) signaling pathway from Tox21 library (AID 1224849; calls by dose curve; also: nearly all actives have a fitted effect of over 15% in size); conditions: ERR reporter cell line, ONE-Glo luciferase, 18 h; at 92.4 µM (top of the series) unless noted
Outline: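 Six hours post-seeding at 37 C/5% CO2, ERR cells receive DMSO-solubilised compounds; after 18 h at 37 C, ONE-Glo reagent is applied and luminescence recorded.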

[16] = qHTS RealTime-Glo MT Cell Viability Assay in HepG2 cells - 24 hour (AID 1224867); also: nearly all actives have a fitted effect of over 50% in size; also: potency is read from the fitted curve at half-maximal effect
Outline: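 Cells + NanoLuc/prosubstrate dispensed (600 cells/well) → 5 h at 37 C/5% CO2 → compounds in DMSO transferred → 40 h incubation at 37 C, luminescence read at 0, 8, 16, 24, 32, 40 h.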

[17] = qHTS RealTime-Glo MT Cell Viability Assay in HEK293 cells - 32 hour (AID 1224868); also: nearly all actives have a fitted effect of over 50% in size; also: potency is read from the fitted curve at half-maximal effect
Outline: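 Tox21 10K qHTS, HEK293, 600 cells/well, RealTime-Glo reagent co-dispensed with cells; 5 h preincubation, compound by pintool, 37 C, luminescence at 0–40 h.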

[18] = A CellTox Green Cytotoxicity Assay to monitor cytotoxicity in HEK293 cells - 0 hour (AID 1224869); also: nearly all actives have a fitted effect of over 50% in size
Outline: (§1)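 Seeding of HEK293 cells together with cytotoxicity dye preceded a 5 h incubation at 37 C/5% CO2. Test compounds in DMSO were then added and fluorescence monitored across 40 h.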

[19] = qHTS RealTime-Glo MT Cell Viability Assay in HepG2 cells - 40 hour (AID 1224870); also: nearly all actives have a fitted effect of over 50% in size; also: potency is read from the fitted curve at half-maximal effect
Outline: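 HepG2 cells (600/well) mixed with RealTime-Glo MT reagent, settled 5 h at 37 C/5% CO2 before compound addition. Nonlytic NanoLuc luminescence from viable-cell prosubstrate reduction read repeatedly during 40 h treatment at 37 C.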

[20] = A CellTox Green Cytotoxicity Assay to monitor cytotoxicity in HEK293 cells - 40 hour (AID 1224871); also: nearly all actives have a fitted effect of over 45% in size; also: potency is read from the fitted curve at half-maximal effect
Outline: as §1
% is scaled to controls: 0 for no effect and ±100 for the full control effect.

Cc1ccc(CCl)cc1
inactive: Potency [1] | Potency [2] | Potency [3] | Potency [4] | Potency [5] | Potency [6] | Potency [7] | Potency [8] | Potency [9] | Potency [10] | Potency [11] | outcome [12] | Potency [13] | Potency [14] | activity change, positive = activation [15] -1.8% | Potency [16] | Potency [17] | Potency [18] | Potency [19] | Potency [20]

CC(c1ccc(O)cc1)c1ccc(O)cc1
active: Potency [1] 74.7 µM and 44.8 µM | Potency [5] 51.1 µM and 30.6 µM | Potency [17] 45.9 µM
inactive and 56.6 µM (active): Potency [11]
inactive: Potency [2] | Potency [3] | Potency [4] | Potency [6] | Potency [7] | Potency [8] | Potency [9] | Potency [10] | outcome [12] | Potency [13] | Potency [14] | activity change, positive = activation [15] -56.9% and -6.34% | Potency [16] | Potency [18] | Potency [19] | Potency [20]

O=C(CCCN1CCC2(CC1)C(=O)NCN2c1ccccc1)c1ccc(F)cc1
inactive: Potency [1] | Potency [5] | Potency [6] | Potency [7] | Potency [8] | Potency [9] | Potency [11] | Potency [14] | Potency [16] | Potency [18]
active: Potency [2] 5.96 µM | Potency [3] 3.35 µM | Potency [4] 7.5 µM | Potency [20] 19 µM

C[C@H]1CC[C@@H]2[C@@H](C)[C@H]3[C@H](C[C@H]4[C@@H]5CC=C6CC(O[C@@H]7O[C@H](CO)[C@H](O)[C@H](O[C@@H]8O[C@H](CO)[C@@H](O)[C@H](O)[C@H]8O)[C@H]7O[C@H]7O[C@@H](C)[C@H](O)[C@@H](O)[C@H]7O)CC[C@]6(C)[C@H]5CC[C@]34C)N2C1 (some centres not stated)
active: Potency [2] 22.4 µM | Potency [3] 22.4 µM | Potency [4] 22.4 µM | Potency [6] 22.4 µM | Potency [10] 16 µM | Potency [13] 32.9 µM | Potency [16] 50.6 µM | Potency [17] 14.3 µM | Potency [19] 56.7 µM
inactive: Potency [1] | Potency [5] | Potency [7] | Potency [11] | activity change, positive = activation [15] -50.4% | Potency [18]

ClC1=C(Cl)[C@]2(Cl)[C@@H]3[C@@H](Cl)[C@@H](Cl)C[C@@H]3[C@@]1(Cl)C2(Cl)Cl
inactive: Potency [1] | Potency [2] | Potency [3] | Potency [4] | Potency [5] | Potency [6] | Potency [7] | Potency [8] | Potency [10] | Potency [11] | outcome [12] | Potency [13] | Potency [14] | activity change, positive = activation [15] 0.0857% | Potency [16] | Potency [18] | Potency [20]

O=C(CCl)Nc1ccccc1
active: Potency [2] 48.6 µM | Potency [3] 48.6 µM | Potency [4] 54.5 µM | Potency [6] 24.3 µM | Potency [7] 8.63 µM | Potency [11] 80 µM | Potency [14] 19.3 µM
inactive: Potency [1] | Potency [5] | Potency [8] | Potency [9] | Potency [13] | activity change, positive = activation [15] -72.1% | Potency [16] | Potency [18] | Potency [19]

Cc1cc(N=Nc2ccccc2C)ccc1N
active: Potency [1] 5.64 µM and 6.33 µM | Potency [2] 17.2 µM and 1.09 µM | Potency [3] 3.06 µM | Potency [5] 30.6 µM and 48.6 µM | Potency [6] 38.6 µM and 27.3 µM | Potency [8] 4.33 µM and 2.43 µM | Potency [13] 113 µM and 89.8 µM | activity change, positive = activation [15] 34.9% and 43.7% | Potency [17] 21.9 µM | Potency [20] 49 µM
inactive: Potency [4] | Potency [7] | Potency [10] | Potency [11] | Potency [14] | Potency [18] | Potency [19]

N#CSCSC#N
inactive: Potency [1] | Potency [5] | Potency [7] | Potency [8] | activity change, positive = activation [15] -81.6% and -76.5% | Potency [18]
active: Potency [2] 44.2 µM and 48.1 µM | Potency [3] 27.9 µM and 27 µM | Potency [4] 19.8 µM and 24.1 µM | Potency [6] 55.7 µM and 53.9 µM | Potency [10] 17.8 µM and 8.62 µM | Potency [11] 15.8 µM | Potency [13] 51.6 µM and 50 µM | Potency [14] 27.9 µM and 60.5 µM | Potency [16] 50.1 µM and 19.3 µM | Potency [17] 12.6 µM and 21.7 µM | Potency [19] 50.1 µM and 21.7 µM

[Cl][Sn]([c]1ccccc1)([c]1ccccc1)[c]1ccccc1
active: Potency [1] 6.01 µM | Potency [2] 3.66 µM | Potency [3] 2.06 µM | Potency [4] 0.206 µM | Potency [6] 0.82 µM | Potency [7] 0.82 µM | Potency [11] 0.677 µM | Potency [13] 1.52 µM | Potency [14] 0.58 µM | Potency [16] 2.61 µM | Potency [19] 2.61 µM | Potency [20] 1.65 µM
inactive: activation [5] -23.6% [at 19 µM] | activation [8] -35.3% [at 19 µM] | activity change, positive = activation [15] -65.5% [at 19 µM] | cytotoxicity [18] -13.5% [at 15.8 µM]

C=CCOC(N)=O
inactive: Potency [1] | Potency [2] | Potency [3] | Potency [4] | Potency [5] | Potency [6] | Potency [7] | Potency [8] | Potency [9] | Potency [10] | Potency [11] | outcome [12] | Potency [13] | Potency [14] | activity change, positive = activation [15] 2.68% | Potency [16] | Potency [18] | Potency [19] | Potency [20]

Clc1ccc(C(Cl)(Cl)Cl)c(Cl)c1
active: Potency [7] 61.6 µM | Potency [14] 61.6 µM
inactive: Potency [1] | Potency [2] | Potency [3] | Potency [4] | Potency [5] | Potency [6] | Potency [8] | Potency [9] | Potency [11] | Potency [13] | activity change, positive = activation [15] -45.2% | Potency [16] | Potency [18] | Potency [19]
